Binding signal data for 74 sequences are collected here from article PMC7819943, “Rice protein-binding microarrays: a tool to detect cis-acting elements near promoter regions in rice”.

Whole data set: some 35,000 sequences, median “fluorescence intensity (a.u.)” near 10,000, cut for the highest 2% near 52,000. Many of the other results were omitted from the sample, so the highest values are more common in it than they were.

The test deals with T1, OsWOX13 (Oryza sativa, UniProt Q5QMM3 1-267).
T1 sequence: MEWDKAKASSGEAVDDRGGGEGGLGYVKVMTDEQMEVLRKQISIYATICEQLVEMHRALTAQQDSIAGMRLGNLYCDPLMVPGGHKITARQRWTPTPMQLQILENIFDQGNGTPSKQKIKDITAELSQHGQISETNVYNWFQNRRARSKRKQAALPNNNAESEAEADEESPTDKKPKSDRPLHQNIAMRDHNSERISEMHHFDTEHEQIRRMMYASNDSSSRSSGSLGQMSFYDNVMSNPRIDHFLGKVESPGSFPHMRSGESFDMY
As to the kind of experiment: protein-binding microarray (RPBM); PBS, 2% BSA, 51.3 ng/ul salmon testes DNA, 50 uM zinc acetate, 200 nM TF, 25 C, 1 h; high values mean tight binding. As to conditions: protein: recombinant; tags: N-terminal polyhistidine and DsRed monomer fusion (pET32a); label: CyDye5-dUTP incorporated in the synthesized complementary strand; 3' TTTTT single-stranded linker to array surface; dsDNA, one strand shown. An outline of the steps: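 An Axon 4000B scanner gave the binding signal as per-feature fluorescence intensity in arbitrary units. This followed washing of a custom Agilent array that had been incubated for 1 h at 25 °C with 200 nM protein in PBS, 2% BSA, salmon testes DNA and 50 µM zinc acetate. The proteins were transcription factors fused at the N-terminus to polyhistidine and DsRed, expressed in E. coli BL21-CodonPlus and purified on Ni–NTA.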
For “AGTTACTAATTGATTCAGATGCATGGCAGTATAATTGTCTCGGAGTCACCTAGTGCAG”, the binding signal was 44900 fluorescence intensity (a.u.).

In the case of “AATAATTAATTAATCATAGCTTGCAACTGCATATGTAGGGCGGAGTCACCTAGTGCAG”, the binding signal is 56700 fluorescence intensity (a.u.). Under “AATCCATAATTAGAGAATGTTTACTGTAGCATCACATAGGCGGAGTCACCTAGTGCAG” stands 15900 fluorescence intensity (a.u.); under “TGCCTTTGATTAATGTCATGATGTCACATGCTGAGATTCACGGAGTCACCTAGTGCAG”, 11900 fluorescence intensity (a.u.); under “TTTGTTATAATTGATATTTAATTAATCATATGGTAATTACCGGAGTCACCTAGTGCAG”, 27800 fluorescence intensity (a.u.). Consider “TTAAATTGGATCTGATTGATTTGTTTAAGGAAACCACCGGCGGAGTCACCTAGTGCAG”, for which the binding signal is 54600 fluorescence intensity (a.u.). Under “ATATTATTTATAAATTGTGTGTGCAACTGACTTGTGGGCCCGGAGTCACCTAGTGCAG” stands 3490 fluorescence intensity (a.u.). For the sequence “CCACGCCAATTAGCATCCCACGTTTCGCCTTTGATTGTGGCGGAGTCACCTAGTGCAG”, the binding signal is 10600 fluorescence intensity (a.u.). For “TCCATAATTAGCAGCTGATTACTGTAGTATTACTGTAGCACGGAGTCACCTAGTGCAG” the value was 60800 fluorescence intensity (a.u.).

Consider “TATGACAGGTGGGATTAGGTATTAATAGTGTAGTATGTAACGGAGTCACCTAGTGCAG”, for which the binding signal is 8510 fluorescence intensity (a.u.).

In the case of “TAGTTATATTTGATTATCTTGCGAACCTATATATAATATGCGGAGTCACCTAGTGCAG”, the binding signal was 5250 fluorescence intensity (a.u.). Take “ATTACTTATCTGATTTACGATCCGACTTAACCACTGTATTCGGAGTCACCTAGTGCAG”: the binding signal is 4150 fluorescence intensity (a.u.). For “GGTTGGATGGTTGGATTTGATGTGGATTTGAATTGTTATGCGGAGTCACCTAGTGCAG” the value was 7890 fluorescence intensity (a.u.); for “TAGTCAATTACTACTAGGTATGTGCTATTCATAACCATGACGGAGTCACCTAGTGCAG”, 7320 fluorescence intensity (a.u.); for “GGGTCAGGGTGGGCGTGGATTGATATTTTAATACGAATAACGGAGTCACCTAGTGCAG”, 10800 fluorescence intensity (a.u.).

As to “ATTTAAATCATCATCTATAGTCAATCTAATAGCTCACTCACGGAGTCACCTAGTGCAG”, the binding signal was 8910 fluorescence intensity (a.u.). Under “CAGATATAAATTGAGCGACTTCCAGAGTGATCAGCACTACCGGAGTCACCTAGTGCAG” stands 7440 fluorescence intensity (a.u.); under “CTAATTACTATCCATCATGTTTCTGTGGACGCGCGGCTCACGGAGTCACCTAGTGCAG”, 9700 fluorescence intensity (a.u.). As to “AATACTTATTAATAATTAACATGTGTTAATTCATTGCTTCCGGAGTCACCTAGTGCAG”, the binding signal was 13400 fluorescence intensity (a.u.). Under “CATGATTAATCAAGTTAATTATTATACACTAAATATTGGACGGAGTCACCTAGTGCAG” stands 59600 fluorescence intensity (a.u.); under “TTATAATTACTACATTATAATAAAAGTAAAATTGTATTTACGGAGTCACCTAGTGCAG”, 12100 fluorescence intensity (a.u.). For “GTGATTGGATCTGTAATTATCAATCTCTCTCTCTCTCTCTCGGAGTCACCTAGTGCAG” the value was 64600 fluorescence intensity (a.u.); for “GGGGACATAAATCCTGATGATTTCCTCAACTTTGATCTTGCGGAGTCACCTAGTGCAG”, 3630 fluorescence intensity (a.u.); for “TTTGTGATTAAGCTCTTGGTCTCGTCTCCGCGAGCTCAGCCGGAGTCACCTAGTGCAG”, 5540 fluorescence intensity (a.u.). Under “GAGAGATGATGGGCTGGTTTGGTTTGAGGCCTAAATTAGGCGGAGTCACCTAGTGCAG” stands 3660 fluorescence intensity (a.u.); under “CTTAAACAAATGATAGTACGATCCCATCTGATTGGGTGTTCGGAGTCACCTAGTGCAG”, 7540 fluorescence intensity (a.u.). Take “TTATTAATTATCATATTAGTAGTAGTAGTAGTAGCTAGGCCGGAGTCACCTAGTGCAG”: the binding signal is 34100 fluorescence intensity (a.u.). On to “GTGACAAACTGACAACAGGTTGTTTAGTTTTCCATGATTACGGAGTCACCTAGTGCAG”, for which the binding signal is 4530 fluorescence intensity (a.u.). For “CATCCAAATTGGCAAAGGCCGCCTCTTTCTTTAATTAACCCGGAGTCACCTAGTGCAG” the value was 14100 fluorescence intensity (a.u.); for “ATTACATTGACTAATAGATGATTTAGAGCTAATAGTGGGCCGGAGTCACCTAGTGCAG”, 25200 fluorescence intensity (a.u.). “GTTTAATGATAAATCTAGTAATATTAATTTTACATGATTGCGGAGTCACCTAGTGCAG”: the binding signal was 25600 fluorescence intensity (a.u.). Turning to “ACATTTACTTAATTGTAAATATATATTTTGGTAATATATGCGGAGTCACCTAGTGCAG”, the binding signal is 9650 fluorescence intensity (a.u.). For “ATCCTTATTTGATTCCTGATCAAATTAATACTGCTGCTTTCGGAGTCACCTAGTGCAG” the value was 3200 fluorescence intensity (a.u.); for “AATGATGATTGATGGGTCATGGCACAAGGACGCTAAACCGCGGAGTCACCTAGTGCAG”, 40700 fluorescence intensity (a.u.); for “GAGCCTAATTAATTCGTGATTAGCCTAATGACGGATTAATCGGAGTCACCTAGTGCAG”, 57400 fluorescence intensity (a.u.).

As to “ATAATTATTCTGTTAATTAATCAATTATTATCTGGGAATCCGGAGTCACCTAGTGCAG”, the binding signal was 63600 fluorescence intensity (a.u.).

Regarding “ATAAATTAGCACCCACCTCTGCCTTCCTACCTTCCCCTCCCGGAGTCACCTAGTGCAG”, the binding signal was 24900 fluorescence intensity (a.u.). Under “TTAATTGTAAGTTTAACTATTGCTACTTCGCTTGCAGCGTCGGAGTCACCTAGTGCAG” stands 13600 fluorescence intensity (a.u.); under “CTTTAATTAATTTAACTGCCATTATTATGTACTTTCAGAGCGGAGTCACCTAGTGCAG”, 63200 fluorescence intensity (a.u.); under “GAGAAATGGTAATTTAGCATGCTTATATATTGAGGTTTAGCGGAGTCACCTAGTGCAG”, 8510 fluorescence intensity (a.u.). For the sequence “AAATAAATTTGAACTAAAATGAAAATTTGAAGGTATAGCACGGAGTCACCTAGTGCAG”, the binding signal is 12600 fluorescence intensity (a.u.). Turning to “ATTAATTGAGTTTTATTTTATTGTAAATTTGATTTAATAGCGGAGTCACCTAGTGCAG”, the binding signal is 37200 fluorescence intensity (a.u.). Under “TGTGATTTATATCGTGGAAGATGATGGCTTGGCGGTATAGCGGAGTCACCTAGTGCAG” stands 36300 fluorescence intensity (a.u.). As for “ACTAGCTAAATTATACCATGTTAACTTATACTATATTAGTCGGAGTCACCTAGTGCAG”, the binding signal is 9700 fluorescence intensity (a.u.).

For the sequence “AAAATTGACTATAAATGATTTGGAGCCGGTAGTTGGCTATCGGAGTCACCTAGTGCAG”, the binding signal was 51700 fluorescence intensity (a.u.). Under “CCTCCTCATCATGGCTTAATTAATTAATACTCCTAGCTGCCGGAGTCACCTAGTGCAG” stands 29000 fluorescence intensity (a.u.). For “ATGCAGTAATTAATCAATTAACTAATTAACTCACCCCATGCGGAGTCACCTAGTGCAG” the value was 47800 fluorescence intensity (a.u.); for “AGGGTTAAATTGTCAAAATTTGTGCGACACAAACACACTCCGGAGTCACCTAGTGCAG”, 10900 fluorescence intensity (a.u.). Under “GAATAATCAATTGCCGAATACGTTCTGGACATGGATATTGCGGAGTCACCTAGTGCAG” stands 6880 fluorescence intensity (a.u.). “GTGCTCTTTAATTATCACTTTGTGCGCACTTTTCTTTGATCGGAGTCACCTAGTGCAG”: the binding signal was 6410 fluorescence intensity (a.u.).

Take “ACTGCTAATTAACCCTCTATAAATGCATGCCTCTCACCACCGGAGTCACCTAGTGCAG”: the binding signal is 30400 fluorescence intensity (a.u.). For “CTATCTCATTGCTTAATTGGTCATATAATTGGGCTGAGTGCGGAGTCACCTAGTGCAG” the value was 16900 fluorescence intensity (a.u.); for “TTTAATTGATGGAGCGGTAATGGTAATAGTTCTTCACTCACGGAGTCACCTAGTGCAG”, 57300 fluorescence intensity (a.u.). Under “ATGGAATTGATTAGAAGCCAGCCAGGCAGGGGAGGGTCGTCGGAGTCACCTAGTGCAG” stands 33900 fluorescence intensity (a.u.). For “ACTTGCATGCTTAATTGATTTAGTTGGTGACCTTATATCTCGGAGTCACCTAGTGCAG” the value was 37800 fluorescence intensity (a.u.); for “ACTATGCCAATTAAAATAAATCAATACAATAGGTATGATTCGGAGTCACCTAGTGCAG”, 9790 fluorescence intensity (a.u.); for “AAAATTACAGTCTTATTTAACTAAAATTACATATGTAAATCGGAGTCACCTAGTGCAG”, 5170 fluorescence intensity (a.u.). In the case of “GTAATTAATTAACATTGCAATTAAGCACATAAGTTAATCACGGAGTCACCTAGTGCAG”, the binding signal is 27000 fluorescence intensity (a.u.). Under “TGAATGATTGCTCTTGTGCTAAGAGAATAGACTTTATCCCCGGAGTCACCTAGTGCAG” stands 32000 fluorescence intensity (a.u.); under “TTAATTAACTCAGCTTCTAGTTCATATGACTCTTGCTAATCGGAGTCACCTAGTGCAG”, 8400 fluorescence intensity (a.u.). For “TTGCTAATTAATTTATGTTAATTAGTAGCTAACCTAGCTGCGGAGTCACCTAGTGCAG” the value was 65200 fluorescence intensity (a.u.); for “ATGTGATTGATTCTGCTGGTGGATTCTCTCTTCGGTTTGCCGGAGTCACCTAGTGCAG”, 62800 fluorescence intensity (a.u.). Under “AAATAAATTAATATAACTTATAAAGCAGCTTTTGTATAATCGGAGTCACCTAGTGCAG” stands 13600 fluorescence intensity (a.u.).

On to “TTGATAATTGGGCACCTATGCCCGACACATAAAACACACTCGGAGTCACCTAGTGCAG”, for which the binding signal was 22200 fluorescence intensity (a.u.).

Consider “AAATAACTGGTGGATATTTGTACGCTGCCCCTGAGGAACTCGGAGTCACCTAGTGCAG”, for which the binding signal is 3900 fluorescence intensity (a.u.). Under “ATTGATTTACGGGATTGAAGTTAGTATAATTACATGTAAGCGGAGTCACCTAGTGCAG” stands 53600 fluorescence intensity (a.u.). Under “AGTCAGCTGATTTAAATATAAACAGGGGTAAGAATTTAAGCGGAGTCACCTAGTGCAG” stands 15000 fluorescence intensity (a.u.).

In the case of “AGAGATCGATCGATTAATTAGCAACAAGCCAACGACAAGCCGGAGTCACCTAGTGCAG”, the binding signal was 4950 fluorescence intensity (a.u.). Under “TAAACTCCAAGTTGATTATCCAACGAATCGTAGCCTCGAGCGGAGTCACCTAGTGCAG” stands 5690 fluorescence intensity (a.u.); under “CTTAATTTAGAGTTGATTTTGGAGTTTCTTTTATCGTAGTCGGAGTCACCTAGTGCAG”, 39500 fluorescence intensity (a.u.). For “AATTGATTATTCCTAACAACATTCCGCGGATTAATTTTCTCGGAGTCACCTAGTGCAG” the value was 15500 fluorescence intensity (a.u.); for “TATTAATTTGTAATTAATATTGAATAACGCTGCGTGAGTACGGAGTCACCTAGTGCAG”, 45900 fluorescence intensity (a.u.). Regarding “ATAAATTTATAGGTAAAACTTTTATATAGATGTTCTTGGTCGGAGTCACCTAGTGCAG”, the binding signal was 15300 fluorescence intensity (a.u.).

For “CGAATCTAAACAATCAATATTTAATTATACTTCCTCTAGACGGAGTCACCTAGTGCAG”, the binding signal was 12600 fluorescence intensity (a.u.).
